Screens: PubChem BioAssay, National Center for Advancing Translational Sciences (NCATS)
Shown is part of a subset that was picked to be rich in hits.
Rango-impB inh = inhibitors of Rango-importin beta complex formation; Q14974; Potency, µM (highest dose often 92.2 µM), inactives show at the highest dose inhibition of complex formation; Rango CFP/YFP FRET sensor + importin beta, 45 min; 340,000 compounds, 0.031% hits;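 note: potency is the fitted concentration of half-maximal effect; 0% = DMSO wells and 100% = buffer wells lacking importin beta; nearly all actives have a fitted effect of over 15% in size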
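FRET biosensor Rango (snurportin 1 IBB between N-terminal EYFP and C-terminal Cerulean), 50 nM in PBS/1 mM DTT/0.02% Tween-20/0.1% BSA, preincubated 5 min RT with compound; 0.125 microM importin beta added, 45 min RT, CFP/YFP FRET ratio read.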
CBFb RUNX1 block = blocks binding between human CBF-beta and RUNX1; Q01196+Q13951; 230,000 tested, under 10 active; Potency, µM (top dose mostly 59.8 µM), inactives show top-dose activity, negative = inhibition, hits mostly inhibitors; AlphaScreen CBFb-His/RUNX1-biotin binding, biochemical; active = well fitted curve in the direction sought with a large enough effect; inconclusive = small, poorly fitted or top-dose-only effect, or effect the other way, or another doubt; inactive = no such curve, though single readings can be large or run the other way; note: % of control where 0% means no effect
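Room-temperature protein-protein interaction test with 30 nM each of His-tagged CBF-beta and biotinylated RUNX1, 15 min with compound, then 90 min with nickel plus streptavidin beads. Signal read in AlphaScreen mode.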
MBNL1 CUG block = MBNL1-poly(CUG) RNA binding inhibition | Q9NR56 | TR-FRET MBNL1-His/biotin-(CUG)12 binding, 665/545 ratio | Potency, µM (titrated, usually from 57.5 µM), for the others: at the top dose activity change, negative = inhibition, actives largely listed as inhibitors | 280,000 compounds, 0.036% hits; active = well fitted inhibition curve with a large enough effect in the signal ratio, with a control signal flat, not every such curve was filed as active; inconclusive = small, poorly fitted or top-dose-only effect, or effect the other way, or a change in a side signal; inactive = no such curve, though single readings can be large or run the other way; the % refers to the signal ratio; note: potency is the fitted concentration of half-maximal effect; % is set by controls: 0 for no effect and ±100 for the full control effect
Target sequence (Q9NR56 whole entry, looked up): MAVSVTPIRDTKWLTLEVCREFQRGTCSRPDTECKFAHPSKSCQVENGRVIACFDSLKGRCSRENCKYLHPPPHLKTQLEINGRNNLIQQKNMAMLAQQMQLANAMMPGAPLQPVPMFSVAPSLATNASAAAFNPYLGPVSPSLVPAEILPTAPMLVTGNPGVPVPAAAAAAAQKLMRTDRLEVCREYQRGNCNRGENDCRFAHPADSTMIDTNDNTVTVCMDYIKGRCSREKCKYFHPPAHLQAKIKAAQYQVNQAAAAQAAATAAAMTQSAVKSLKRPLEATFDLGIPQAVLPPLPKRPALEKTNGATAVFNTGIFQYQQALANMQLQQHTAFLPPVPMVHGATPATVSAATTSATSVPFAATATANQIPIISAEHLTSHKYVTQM
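His-tagged MBNL1 binding to biotinylated (CUG)12 RNA was measured by TR-FRET using terbium anti-His antibody (0.055 ng/ul final) and streptavidin-XL665 (5 nM final). Compounds were titrated 92 nM to 58 uM; 60 min at room temperature.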
Rango dissoc inh = prevents RanGTP from dissociating the Rango-importin beta complex; 340,000 compounds, 0.071% hits; Biochemical FRET Rango-importin beta, RanGTP-induced dissociation; Potency, µM (top dose mostly 46.1 µM), inactives show at the top dose activity change, negative = inhibition; O95149+P62826; note: potency is the fitted concentration of half-maximal effect; % of control where 0% means no effect; nearly all actives have a fitted effect of over 45% in size
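Recombinant Rango FRET biosensor (EYFP–snurportin 1 IBB–cerulean CFP10) at 0.1 uM premixed with 0.25 uM importin beta in PBS, 1 mM DTT, 0.02% Tween-20, 0.1% BSA. Compound added 5 min; RanGTP-RCC1 (0.6 uM Ran, 2 mM GTP, 0.2 uM RCC1) then triggers release, read at 45 min.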
ClpP mod = qHTS Assay for Activators of ClpP; ATP-dependent Clp protease proteolytic subunit (Bacillus subtilis (strain 168)), P80244; Potency, µM (doses to about 57.5 µM), inactives show at the highest dose activity change, negative = active; purified B. subtilis ClpP, FRET peptide cleavage, 20 min; 340,000 compounds, 1.9% hits; active = well fitted falling curve with a large enough effect; inconclusive = small, poorly fitted or top-dose-only effect; inactive = no such curve, though single readings can be large or run the other way; note: potency is the fitted concentration of half-maximal effect; the source files actives as falling curves though it sought activators and does not explain the sign; nearly all actives have a fitted effect of over 65% in size
Target sequence (P80244 whole entry, looked up): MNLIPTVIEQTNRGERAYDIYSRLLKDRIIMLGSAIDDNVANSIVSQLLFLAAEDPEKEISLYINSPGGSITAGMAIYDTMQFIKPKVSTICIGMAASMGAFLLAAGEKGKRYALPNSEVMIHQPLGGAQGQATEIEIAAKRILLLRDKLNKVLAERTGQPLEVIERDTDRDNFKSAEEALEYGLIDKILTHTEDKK
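Purified B. subtilis ClpP, 10 microg/mL final in Tris/HCl pH8 with KCl, BSA, glycerol and Tween-20, cleaved an Abz/nitrotyrosine-quenched decapeptide. Fluorescence (ex 320, em 430) was read at 0 and 20 min at room temperature. Delta was normalized to 5.8 microM ADEP and DMSO/no-enzyme controls.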
Numbers without * were called inactive; ? = inconclusive; · = not tested or not shown. Unless noted, calls come from the whole dose curve.

SMILES | Rango-impB inh | CBFb RUNX1 block | MBNL1 CUG block | Rango dissoc inh | ClpP mod
CCC1CCCN1Cn1cnc2c([nH]c3ccc(OC)cc32)c1=O (stereo unspecified) | ? | 7.3% | 0.0% | -10.9% | 17.8µM*
Cc1cc(N2CCN(c3ccccn3)CC2)n2cc(-c3ccccc3)nc2n1 | 0.2% | 3.0% | 2.2% | -1.4% | 28.2µM*
COc1ccc(C2C(C#N)=C(N)OC3=C2C(=O)CC(C)(C)C3)c([N+](=O)[O-])c1OC (stereo unspecified) | ? | -4.7% | 1.2% | 23.1µM* | -8.9%
Cc1[nH]c(=O)[nH]c(=O)c1C1N2CC3(C(C)C)CN1CC(C(C)C)(C2)C3=O (stereo unspecified) | · | · | · | · | -1.9%
CCn1c(CN2CCC(C)CC2)nc2cc(NC(=O)COc3ccc(Cl)c(C)c3)ccc21 | · | · | · | · | 3.0%
CCOC(=O)C1CCC(CN(Cc2ccc(Cl)cc2)S(=O)(=O)c2ccc(Br)cc2)CC1 (stereo unspecified) | · | · | · | · | 0.4%
CCc1ccc(-n2nc3ccc(NC(=O)c4cc5ccccc5o4)cc3n2)cc1 | · | · | · | · | -4.6%
COc1ccc(N2C(=O)c3ccccc3NC23CCC(C)CC3)cc1 (stereo unspecified) | 0.3% | -1.8% | 1.1% | 11.6% | ?
CCCCCCCC(=O)NNC(=O)c1ccc(F)cc1 | 2.1% | -0.3% | 4.9% | -4.5% | -2.7%
O=C(c1cc(COc2ccc(F)cc2Cl)on1)N1C[C@H]2CC[C@H]1C2 | 1.2% | · | 4.6% | 3.8% | 28.2µM*
COc1ccc(-c2noc(-c3ccc(Cl)cc3[N+](=O)[O-])n2)cc1OC | -0.7% | -5.5% | · | 6.1% | 28.2µM*
O=C(NCc1ccc2c(c1)OCO2)c1ccc2c(c1)N(Cc1c(F)cccc1Cl)C(=O)CS2 | 4.4% | -6.8% | 4.6% | -1.4% | 14.1µM*
CCOc1cc(S(=O)(=O)NCC2OCCc3ccccc32)c(OCC)cc1-n1cnnn1 (stereo unspecified) | -4.1% | 0.7% | 2.1% | 40.6% | 12.6µM*
Cc1sc2nc3c4ccccc4c(NCc4ccco4)nn3c(=O)c2c1C | ? | 7.9% | 9.3% | -20.4% | 25.1µM*
CCOc1ccc(-c2cc(C(=O)O)c3ccccc3n2)cc1 | -2.1% | 3.3% | 15.0% | -13.8% | 35.5µM*
CC(=O)Oc1ccc2c3c(c(=O)oc2c1)CCCC3 | ? | · | 5.9% | 20.6µM* | 3.7%
COCC(=O)Nc1nc2n(n1)C(c1ccc(OC)cc1)CC(c1ccc(OC)cc1)N2 (stereo unspecified) | 0.2% | -8.3% | -1.2% | 3.6% | -2.3%
CC(NC(=O)c1ccccc1O)c1ccccc1 (stereo unspecified) | -0.2% | 1.8% | 0.5% | -11.3% | 15.8µM*
c1ccc(-n2nc3c(ccc4cnnc43)[nH]2)cc1 | 5.2% | 9.4% | -2.1% | -10.0% | 11.2µM*
Cc1ccc(NC(=O)Nc2nnc(N3CCCC3)s2)cc1C | · | · | · | · | -4.3%
O=C1/C(=C/N(C(=O)c2ccco2)c2ccc(Cl)cc2)Sc2ccccc21 | ? | -5.0% | -6.5% | ? | 10µM*
Cc1cc(-n2c(C)nc3ccccc3c2=O)ccc1NC(=O)c1ccc([N+](=O)[O-])cc1 | · | · | · | · | 1.9%
CC1CCN(c2ncnc3c2c(-c2ccccc2)cn3-c2ccc(Br)cc2)CC1 | · | · | · | · | -2.7%
CCOc1ccc(CCNC(=O)CCc2nc(-c3ccc(OC)cc3)no2)cc1OCC | -3.5% | 3.2% | -0.3% | 11.9% | 25.1µM*
COCCNC(=O)Cn1c(-c2cccs2)cc2cc(Cl)ccc21 | · | · | · | · | 28.2µM*
Cc1cc(C(=O)CN2CCC(C)CC2)c(C)n1-c1ccc(F)cc1 | 2.1% | 4.3% | -6.1% | -7.8% | 0.5%
COC(=O)Cn1c(=NC(=O)c2cc(-c3cccs3)nc3ccccc23)sc2cc(S(N)(=O)=O)ccc21 | ? | 1.1% | 5.2% | ? | ?
Cc1nc2scc(C)n2c(=O)c1S(=O)(=O)NCc1ccccc1 | -2.2% | · | 9.7% | 19.7% | 3.7%
O=C(C=P(c1ccccc1)(c1ccccc1)c1ccccc1)c1ccccc1-c1ccccc1C(=O)C=P(c1ccccc1)(c1ccccc1)c1ccccc1 | 6.5% | · | · | 3.4% | -13.8%
CCCC1C(C(=O)OCC)=C(C)NC(C)=C1C(=O)OCC | 0.2% | 16.4% | 2.5% | -25.4% | 20µM*
